Results taken from PubChem BioAssay AID1159580 (chemical genetic matrix, 2015).
Hit rate of the full screen: of about 5,500 compounds, about 2,000 (36%) were called active. About 18% were inconclusive and are not listed. Rule as the data show it: active = normalized growth mostly below about 0.91 (no sharp cut-off); inconclusive = no clear call, values can overlap the other calls; inactive = mostly above about 0.92. The list shows a part of the results.

Test: chemical genetic growth profiling, strain panel (AID 1159580);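 also: tested at 20 µM; growth read once vehicle control cultures reached saturation at 30 °C; 1 = growth at the plate median or of vehicle wells; lower values mean less growth of the strain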
Conditions: growth OD

Measured: normalized growth

O=C(O)c1ccc(S(=O)(=O)N(Cl)Cl)cc1
inactive: S. cerevisiae deletion strains, locus YJR066W, strain TOR1, hits give low values 0.916 | S. cerevisiae deletion strains, locus YKL009W, strain mrt4, hits give low values 0.99 | S. cerevisiae deletion strains, locus YKL068W, hits give low values 1 | S. cerevisiae deletion strains, locus YKL085W, strain MDH1 (second series), hits give low values 1.01 | S. cerevisiae deletion strains, locus YKL085W, strain MDH1, hits give low values 1.01 | S. cerevisiae deletion strains, locus YKL160W, strain elf1, hits give low values 1.05 | S. cerevisiae deletion strains, locus YKL190W, strain CNB1, hits give low values 1 | S. cerevisiae deletion strains, locus YKR001C, strain vps1, hits give low values 1.02 | S. cerevisiae deletion strains, locus YKR026C, strain gcn3, hits give low values 0.977 | S. cerevisiae deletion strains, locus YKR091W, strain srl3, hits give low values 0.989 | S. cerevisiae deletion strains, locus YLL001W, strain dnm1, hits give low values 1.03 | S. cerevisiae deletion strains, locus YLL026W, hits give low values 0.976 | S. cerevisiae deletion strains, locus YLL041C, strain sdh2, hits give low values 0.989 | S. cerevisiae deletion strains, locus YLR027C, strain aat2, hits give low values 0.985 | S. cerevisiae deletion strains, locus YLR039C, strain RIC1, hits give low values 0.985 | S. cerevisiae deletion strains, locus YLR058C, strain SHM2, hits give low values 1.01 | S. cerevisiae deletion strains, locus YLR102C, strain apc9, hits give low values 1.02 | S. cerevisiae deletion strains, locus YLR113W, strain HOG1, hits give low values 0.961 | S. cerevisiae deletion strains, locus YLR221C, strain rsa3, hits give low values 1.02 | S. cerevisiae deletion strains, locus YLR258W, strain gsy2, hits give low values 0.994 | S. cerevisiae deletion strains, locus YLR262C, strain YPT6 (second series), hits give low values 1 | S. cerevisiae deletion strains, locus YLR262C, strain YPT6, hits give low values 0.995 | S. cerevisiae deletion strains, locus YLR268W, strain sec22, hits give low values 1 | S. cerevisiae deletion strains, locus YLR320W, strain mms22, hits give low values 1.05 | S. cerevisiae deletion strains, locus YLR330W, strain CHS5, hits give low values 0.999 | S. cerevisiae deletion strains, locus YLR342W, strain FKS1 (second series), hits give low values 0.993 | S. cerevisiae deletion strains, locus YLR342W, strain FKS1, hits give low values 0.983 | S. cerevisiae deletion strains, locus YLR357W, strain rsc2, hits give low values 1.01 | S. cerevisiae deletion strains, locus YLR370C, strain arc18, hits give low values 0.974 | S. cerevisiae deletion strains, locus YLR371W, strain rom2, hits give low values 1.01 | S. cerevisiae deletion strains, locus YLR384C, strain iki3, hits give low values 0.988 | S. cerevisiae deletion strains, locus YLR418C, strain cdc73, hits give low values 0.951 | S. cerevisiae deletion strains, locus YML016C, strain PPZ1, hits give low values 1.01 | S. cerevisiae deletion strains, locus YML032C, strain rad52, hits give low values 1.02 | S. cerevisiae deletion strains, locus YML120C, strain ndi1, hits give low values 1.03 | S. cerevisiae deletion strains, locus YML124C, strain tub3, hits give low values 1.03 | S. cerevisiae deletion strains, locus YMR058W, strain fet3, hits give low values 0.983 | S. cerevisiae deletion strains, locus YMR078C, strain ctf18, hits give low values 1.03 | S. cerevisiae deletion strains, locus YMR125W, strain sto1, hits give low values 1.02 | S. cerevisiae deletion strains, locus YMR129W, hits give low values 0.984 | S. cerevisiae deletion strains, locus YMR205C, strain PFK2, hits give low values 1.04 | S. cerevisiae deletion strains, locus YMR223W, strain ubp8, hits give low values 1.02 | S. cerevisiae deletion strains, locus YMR231W, strain pep5, hits give low values 0.978 | S. cerevisiae deletion strains, locus YMR307W, strain GAS1, hits give low values 0.964 | S. cerevisiae deletion strains, locus YNL067W, strain RPL9B, hits give low values 1 | S. cerevisiae deletion strains, locus YNL071W, strain lat1, hits give low values 0.998 | S. cerevisiae deletion strains, locus YNL128W, strain TEP1, hits give low values 1.02 | S. cerevisiae deletion strains, locus YNL183C, strain NPR1, hits give low values 0.926 | S. cerevisiae deletion strains, locus YNL209W, strain ssb2, hits give low values 0.983 | S. cerevisiae deletion strains, locus YNL233W, strain BNI4, hits give low values 0.997 | S. cerevisiae deletion strains, locus YNL248C, strain rpa49, hits give low values 1.06 | S. cerevisiae deletion strains, locus YNL250W, strain rad50, hits give low values 1.02 | S. cerevisiae deletion strains, locus YNL271C, strain bni1, hits give low values 1.03 | S. cerevisiae deletion strains, locus YNL298W, strain CLA4, hits give low values 1.05 | S. cerevisiae deletion strains, locus YNL307C, strain MCK1, hits give low values 1.01 | S. cerevisiae deletion strains, locus YNL322C, strain KRE1 (second series), hits give low values 0.992 | S. cerevisiae deletion strains, locus YNR049C, strain mso1, hits give low values 0.975 | S. cerevisiae deletion strains, locus YNR052C, strain pop2, hits give low values 1.01 | S. cerevisiae deletion strains, locus YOL006C, strain TOP1, hits give low values 1.01 | S. cerevisiae deletion strains, locus YOL012C, strain htz1 2.24 | S. cerevisiae deletion strains, locus YOL147C, strain pex11, hits give low values 1.02 | S. cerevisiae deletion strains, locus YOR001W, strain rrp6, hits give low values 0.944 | S. cerevisiae deletion strains, locus YOR061W, strain CKA2, hits give low values 1.01 | S. cerevisiae deletion strains, locus YOR069W, strain VPS5, hits give low values 0.998 | S. cerevisiae deletion strains, locus YOR070C, strain gyp1, hits give low values 0.967 | S. cerevisiae deletion strains, locus YOR080W, strain dia2, hits give low values 0.969 | S. cerevisiae deletion strains, locus YOR083W, strain WHI5, hits give low values 1.05 | S. cerevisiae deletion strains, locus YOR106W, strain vam3, hits give low values 1.06 | S. cerevisiae deletion strains, locus YOR136W, strain idh2, hits give low values 1.02 | S. cerevisiae deletion strains, locus YOR144C, strain elg1, hits give low values 1.02 | S. cerevisiae deletion strains, locus YOR184W, strain ser1, hits give low values 0.992 | S. cerevisiae deletion strains, locus YOR231W, strain MKK1, hits give low values 0.971 | S. cerevisiae deletion strains, locus YOR265W, strain rbl2, hits give low values 0.981 | S. cerevisiae deletion strains, locus YOR270C, strain vph1, hits give low values 1.01 | S. cerevisiae deletion strains, locus YOR290C, strain snf2, hits give low values 1 | S. cerevisiae deletion strains, locus YOR316C, strain cot1, hits give low values 1.02 | S. cerevisiae deletion strains, locus YPL051W, strain arl3, hits give low values 1.02 | S. cerevisiae deletion strains, locus YPL055C, strain LGE1, hits give low values 0.979 | S. cerevisiae deletion strains, locus YPL078C, strain atp4, hits give low values 1.05 | S. cerevisiae deletion strains, locus YPL106C, strain sse1, hits give low values 0.985 | S. cerevisiae deletion strains, locus YPL240C, strain hsp82, hits give low values 0.989 | S. cerevisiae deletion strains, locus YPL241C, strain CIN2, hits give low values 1 | S. cerevisiae deletion strains, locus YPL256C, strain CLN2, hits give low values 0.97 | S. cerevisiae deletion strains, locus YPR119W, strain clb2, hits give low values 1.02 | S. cerevisiae deletion strains, locus YPR141C, strain kar3, hits give low values 1.02 | S. cerevisiae deletion strains, locus YPR163C, strain tif3, hits give low values 1.04 | S. cerevisiae deletion strains, locus YPR167C, strain met16, hits give low values 1.02 | S. cerevisiae deletion strains, strain wtn01, hits give low values 1.01 | S. cerevisiae strains, strain wild type, hits give low values 1
